As a reminder, the viability is a read-out of living cells in per cent, often relative to untreated cells.

This passage reports viability results from PubChem BioAssay AID598 (SRMLSC, 2007).

Structures are written as SMILES. Screen size: about 85,000 compounds; about 5,100 (6%) were called active. Only a selection was taken, and actives are over-represented in it overall. Values without a mark were called inactive.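 Rule for the calls: active = viability at or below 40%; inactive = viability above 40%.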

A short description of the assay: H69AR cell viability reduction – human, 86K library, primary screen (AID 598).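 Note: multidrug resistant small cell line overexpressing MRP-1 efflux transporter; 100% = mean luminescence of untreated control wells.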 The conditions noted are these: H69AR lung tumor viability, ATP luminescence, 72 h; at 10 µM; active compounds read low.
`CCN1CCN(C(=O)C2(NC(=O)Nc3cccc(F)c3)CCCCC2)CC1`: the viability is 90.9%.
The value for `CN(C)S(=O)(=O)c1cccc(C(=O)Nc2cccnc2)c1` was 89.9%; that for `CCc1ccc2c(c1)C1(NN=C(c3ccccc3)S1)C(=O)N2` (stereo unspecified) was 15.2% (active); that for `CCN1CCc2c(C#N)c(NCc3ccccc3)nc(NCCO)c2C1` was 62.2%.
With `CCOC(=O)CSC1=C(C#N)C(c2ccco2)C(C(=O)OCc2ccccc2)=C(C)N1` (stereo unspecified) the figure was 22.2% (active); with `Cc1cc(C)c(S(=O)(=O)N2C=CC(C(F)(F)F)=NCC2)c(C)c1`, 109%.
With `COc1ccc(NC(=O)C(CC(C)C)NS(=O)(=O)c2ccc3c(c2)CCN3C(C)=O)cc1OC` (stereo unspecified) the figure was 90.6%; with `Cc1nnc(C)n1/N=C/c1ccc(C(C)C)cc1`, 106%.
Take `CCN1C(=O)C(CC(=O)Nc2cc(C)ccc2C)SC1=Nc1ccc(S(N)(=O)=O)cc1` (stereo unspecified): the viability was 97.3%.
The value for `CCOC(=O)N1CC=C2C(C#N)=C(N)C(C#N)(C#N)[C@H](c3cccs3)[C@H]2C1` was 61.6%; that for `O=C1NC(c2cc3c(cc2Cl)OCO3)Oc2ccccc21` (stereo unspecified) was 32.9% (active); that for `Cn1c(-c2sc3cc(C(F)(F)F)cnc3c2-c2ccccc2)n[nH]c1=S` was 92.5%.
The value for `COc1ccc(CC(=O)Nc2ccc(-c3nnc(-c4ccc(C)cc4)o3)cc2)cc1` was 2.28% (active); that for `CCOC(=O)c1cnn(Cc2ccccc2Cl)c1N` was 96.2%.
With `COc1ccc(-n2ncc3c(N4CCCc5ccccc54)ncnc32)cc1` the figure was 100%.
Take `Cc1cccc(Cn2c(N3CCN(c4ccccc4)CC3)nc3c2c(=O)n(C)c(=O)n3C)c1`: the viability is 72.4%.
With `CCOC(=O)C(C)n1cnc2sc(C)c(C)c2c1=O` (stereo unspecified) the figure was 89.3%.
With `COc1ccccc1C(c1nnnn1C(C)(C)C)N1CCN(Cc2ccccc2)CC1` (stereo unspecified) the figure was 85.2%; with `Cc1ccnc(-n2sc3ccccc3c2=O)n1`, 1.54% (active).
The value for `CN(C)c1ccnc2sc3c(=O)n(-c4ccc(Cl)cc4)cnc3c12` was 80.8%.
As for `Cc1ccc(NC(=O)CSCC(=O)N2CCOCC2)cc1`, the viability is 93.9%.
With `Cn1c(=O)c2c(ncn2CC(=O)N2CCN(c3ccccc3)CC2)n(C)c1=O` the figure was 105%.
The value for `O=C(OCc1nnc(-c2ccccc2)o1)c1ccc2c(c1)C(=O)N(CCc1ccccc1)C2=O` was 33.8% (active).
With `Cc1c(C=O)c2ccccn2c1C(=O)c1ccncc1` the figure was 87.6%; with `CC(=O)CCS(=O)(=O)c1ccc(C)c(C)c1`, 1.25% (active); with `COC(=O)c1sc(=S)n(-c2ccc(Cl)cc2)c1C`, 90%.
With `Cc1nnc(NCCO)c2ccccc12`, the viability was 89.8%.
The value for `COC(=O)c1cc(Cl)c(NC(=O)c2ccco2)cc1OC` was 94%.
With `COc1ccc(NC(=O)Nc2ccc3nc(C)c(C)nc3c2)cc1` the figure was 90.7%; with `Clc1ccc(C2=CSC3=Nc4cccc5cccc(c45)N23)cc1`, 27.7% (active); with `CCOc1ccc(S(=O)(=O)NCCSc2ccccc2)cc1`, 105%.
The value for `CCN(CC)CCn1c2ccc(Cl)cc2c2nc(C)sc21` was 20.6% (active); that for `CCN1CCN(c2ncnc3c2oc2nc(C)c4c(c23)CC(C)(C)OC4)CC1` was 81.8%; that for `O=C(Nc1nncs1)c1cccc(S(=O)(=O)N2CCCCC2)c1` was 94.8%.
In the case of `O=C(c1cc(-c2cccs2)on1)N1CCCCC1`, the viability is 97.2%.
`COc1ccccc1N=C(C)C1=C(O)COC1=O`: the viability is 92.4%.
The value for `O=C(NCCC1=CCCCC1)C1CCN(Cc2cnn(-c3ccccc3)c2-n2cccc2)CC1` was 26% (active).
With `Cc1cc2c(c(=O)n1Cc1ccco1)C(c1ccccc1)C(C#N)=C(N)O2` (stereo unspecified) the figure was 70%; with `O=C1CCCCC(=O)c2ccccc2N1`, 102%; with `O=C1c2ccccc2C(=O)N1CCCc1nc(-c2ccccc2)no1`, 95.5%.
On to `CCOc1ccc(Cn2nnc(C(=O)NCc3ccccc3)c2N)cc1`, for which the viability is 90.5%.
With `CCCCc1nc(NCCN)c(C#N)c2c1CSC(C)(C)C2` the figure was 1.08% (active).
The value for `CN=C1SC(CC(=O)Nc2ccc(C(=O)O)cc2)C(=O)N1C` (stereo unspecified) was 97.5%; that for `CCC(CC)C(=O)N1CC(=O)Nc2ccc(Br)cc2C1c1ccccc1` (stereo unspecified) was 87%.
The value for `O=C(CCCn1c(SCC(=O)c2ccccc2)nc2ccccc2c1=O)NCC1CCCO1` (stereo unspecified) was 76.5%; that for `COc1ccc(-c2nc(-c3ccccc3)no2)c(OC)c1` was 69.4%; that for `CCCc1[nH]nc2c1C(c1ccc(OC(=O)c3ccco3)cc1)C(C#N)=C(N)O2` (stereo unspecified) was 97.7%.
Take `CCOC(=O)c1cccc(NC(=O)CN(c2ccc(C)cc2)S(=O)(=O)c2c(C)noc2C)c1`: the viability was 24% (active).
With `COc1ccc(-c2cc(C(F)(F)F)nc(NCc3cccnc3)n2)cc1` the figure was 92.9%; with `CC1=NN(/C(=N\c2nnc(C)s2)Nc2ccccc2)[C@H](c2ccc(C)cc2)S1`, 56.5%.
With `CCOc1cc(C(=O)Nc2c(C)ccc3nsnc23)cc(OCC)c1OCC` the figure was 78.3%; with `COc1ccc(C(=O)n2nc(-c3ccc(C)cc3)nc2N)cc1OC`, 22% (active).
Regarding `COc1ccc(NC(=O)CSc2nc(NS(=O)(=O)c3ccc(C)cc3)cc(=O)[nH]2)cc1`, the viability was 109%.
The value for `COc1ccccc1N1CC(O)=C(c2nc3ccccc3s2)C1=N` was 31.6% (active).
With `CCOC(=O)N1CCN(CC(=O)Nc2cc(C)nn2-c2nc3ccccc3s2)CC1` the figure was 4.45% (active); with `COC(=O)c1ccccc1NC(=O)CSc1nnnn1C`, 95.3%.
The value for `CC1=CC(C)(C)Nc2ccc(OC(=O)C(Cc3ccccc3)N3C(=O)C4CCCCC4C3=O)cc21` (stereo unspecified) was 80.3%.
As to `CCOC(=O)c1c(C)nc2c(c1C)c(=O)oc1ccccc12`, the viability is 98.3%.
The value for `Cn1ccs/c1=N\S(=O)(=O)c1ccc(C(C)(C)C)cc1` was 89.4%; that for `CC(=O)N1CCCc2cc(S(=O)(=O)CCC(=O)N3CCN(c4ccccc4)CC3)ccc21` was 86.6%.
The value for `COc1ccc(-c2nnc(SCc3cccnc3)o2)cc1` was 53.3%.
